# According to PubChem BioAssay (NCI):
# Where “and” joins values, the source holds several entries; their conditions need not be identical. Equal entries are not always repeated. This is part of a sample that, as a whole, favours compounds with a hit. Of some 83,000 tested, about 20% had one in any assay.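 Compound tested at a single concentration for 48 hours in 96-well plates; a percent growth value below 10 was scored as active.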 Calls of active or inactive are those of the source.
# Assays:
# Assay in all cases: NCI-60 one-dose screen, 48 h (100 = growth as untreated, 0 = no growth, -100 = all killed)
# NCI-H23 lung = tested on: NCI-H23 lung
# NCI-H226 lung = tested on: NCI-H226 lung
# HOP-62 NSCLC = tested on: HOP-62 NSCLC
# NCI-H460 lung = tested on: NCI-H460 lung
# HOP-92 NSCLC = tested on: HOP-92 NSCLC
# NCI-H522 lung = tested on: NCI-H522 lung
# A549/ATCC NSCLC = tested on: A549/ATCC NSCLC
# 786-0 renal = tested on: 786-0 renal
# COLO 205 colon = tested on: COLO 205 colon
# DU-145 prostate = tested on: DU-145 prostate
smiles,measurement,setting,value
CCCCCCCCCCCC1CCCC(C)N1 (configuration not stated),growth,NCI-H23 lung; 10 µM unless noted,71.4% (inactive)
same,growth,NCI-H226 lung; 10 µM unless noted,94.8% (inactive)
same,growth,HOP-62 NSCLC; 10 µM unless noted,86.5% (inactive)
same,growth,NCI-H460 lung; 10 µM unless noted,87.9% (inactive)
same,growth,HOP-92 NSCLC; 10 µM,15.8% (inactive)
same,growth,NCI-H522 lung; 10 µM unless noted,-8.02% (active)
same,growth,A549/ATCC NSCLC; 10 µM unless noted,97.2% (inactive)
same,growth,786-0 renal; 10 µM unless noted,67.3% (inactive)
same,growth,COLO 205 colon; 10 µM unless noted,-33% (active)
same,growth,DU-145 prostate; 10 µM unless noted,92.4% (inactive)
Cc1ccc(C(=O)OC(C(=O)O)C(OC(=O)c2ccc(C)cc2)C(=O)O)cc1 (configuration not stated) (tested in a mixture with another compound),growth,NCI-H23 lung; 10 µM unless noted,41.4% (inactive)
same,growth,NCI-H226 lung; 10 µM unless noted,51.1% (inactive)
same,growth,HOP-62 NSCLC; 10 µM unless noted,66.1% (inactive)
same,growth,NCI-H460 lung; 10 µM unless noted,52.4% (inactive)
same,growth,HOP-92 NSCLC; 10 µM,17.7% (inactive)
same,growth,NCI-H522 lung; 10 µM unless noted,52.6% (inactive)
same,growth,A549/ATCC NSCLC; 10 µM unless noted,71% (inactive)
same,growth,786-0 renal; 10 µM unless noted,46% (inactive)
same,growth,COLO 205 colon; 10 µM unless noted,48.9% (inactive)
same,growth,DU-145 prostate; 10 µM unless noted,76% (inactive)
CC1=C(CO)C2=C(C)C3(CC3)[C@@](C)(O)C(=O)C2=C1,growth,NCI-H23 lung; 10 µM unless noted,-18.2% (active)
same,growth,NCI-H226 lung; 10 µM unless noted,-28.6% (active)
same,growth,HOP-62 NSCLC; 10 µM unless noted,-36% (active)
same,growth,NCI-H460 lung; 10 µM unless noted,-1.95% (active)
same,growth,NCI-H522 lung; 10 µM unless noted,-81.7% (active)
same,growth,A549/ATCC NSCLC; 10 µM unless noted,2.23% (active)
same,growth,786-0 renal; 10 µM unless noted,-21.3% (active)
same,growth,COLO 205 colon; 10 µM unless noted,-40.1% (active)
same,growth,DU-145 prostate; 10 µM unless noted,-20.1% (active)
S=C(SSC(=S)N1CCCCC1)N1CCCCC1,growth,NCI-H23 lung; 10 µM,101% (inactive)
same,growth,NCI-H23 lung; 100 µM,-5.33% (active)
same,growth,NCI-H226 lung; 10 µM,104% (inactive)
same,growth,NCI-H226 lung; 100 µM,10.4% (inactive)
same,growth,HOP-62 NSCLC; 10 µM,110% (inactive)
same,growth,HOP-62 NSCLC; 100 µM,37.6% (inactive)
same,growth,NCI-H460 lung; 10 µM,91.9% (inactive)
same,growth,NCI-H460 lung; 100 µM,-2.57% (active)
same,growth,HOP-92 NSCLC; 10 µM,101% (inactive)
same,growth,HOP-92 NSCLC; 100 µM,9.88% (active)
same,growth,NCI-H522 lung; 10 µM,87% (inactive)
same,growth,NCI-H522 lung; 100 µM,-44.2% (active)
same,growth,A549/ATCC NSCLC; 10 µM,93.3% (inactive)
same,growth,A549/ATCC NSCLC; 100 µM,26.1% (inactive)
same,growth,786-0 renal; 10 µM,98.7% (inactive)
same,growth,786-0 renal; 100 µM,-3.71% (active)
same,growth,COLO 205 colon; 10 µM,110% (inactive)
same,growth,COLO 205 colon; 100 µM,-69.1% (active)
same,growth,DU-145 prostate; 10 µM,107% (inactive)
same,growth,DU-145 prostate; 100 µM,9.68% (active)
Oc1cccc2cccnc12,growth,NCI-H23 lung; 10 µM unless noted,102% (inactive) and 109% (inactive) and 104% (inactive)
same,growth,NCI-H226 lung; 10 µM unless noted,94.5% (inactive) and 98.1% (inactive) and 98.6% (inactive)
same,growth,HOP-62 NSCLC; 10 µM unless noted,94.7% (inactive) and 98.3% (inactive) and 104% (inactive)
same,growth,NCI-H460 lung; 10 µM unless noted,83.7% (inactive) and 104% (inactive) and 102% (inactive)
same,growth,HOP-92 NSCLC; 10 µM,89.1% (inactive)
same,growth,NCI-H522 lung; 10 µM unless noted,10.8% (inactive) and 103% (inactive)
same,growth,A549/ATCC NSCLC; 10 µM unless noted,100% (inactive) and 105% (inactive) and 111% (inactive)
same,growth,786-0 renal; 10 µM unless noted,106% (inactive) and 105% (inactive)
same,growth,COLO 205 colon; 10 µM unless noted,65% (inactive) and 105% (inactive) and 102% (inactive)
same,growth,DU-145 prostate; 10 µM unless noted,82% (inactive) and 108% (inactive) and 111% (inactive)
COC1CC(CC2CCC(C)C(C(C)C(=O)O)O2)OC2(OC(C)(C3CCC(C)(C4OC(C5OC(O)(CO)C(C)CC5C)CC4C)O3)CC2C)C1C (configuration not stated),growth,NCI-H23 lung; 10 µM unless noted,9.19% (active)
same,growth,NCI-H226 lung; 10 µM unless noted,22% (inactive)
same,growth,HOP-62 NSCLC; 10 µM unless noted,10.1% (inactive)
same,growth,NCI-H460 lung; 10 µM unless noted,4.73% (active)
same,growth,NCI-H522 lung; 10 µM unless noted,-55.7% (active)
same,growth,A549/ATCC NSCLC; 10 µM unless noted,7.35% (active)
same,growth,786-0 renal; 10 µM unless noted,6.74% (active)
same,growth,COLO 205 colon; 10 µM unless noted,-12% (active)
same,growth,DU-145 prostate; 10 µM unless noted,17.5% (inactive)
CC[C@@]1(O)C(=O)OCc2c1cc1n(c2=O)Cc2cc3ccccc3nc2-1,growth,NCI-H23 lung; 10 µM unless noted,-26.7% (active)
same,growth,NCI-H226 lung; 10 µM unless noted,-54% (active)
same,growth,HOP-62 NSCLC; 10 µM unless noted,-10.3% (active)
same,growth,NCI-H460 lung; 10 µM unless noted,-25.8% (active)
same,growth,NCI-H522 lung; 10 µM unless noted,-49% (active)
same,growth,A549/ATCC NSCLC; 10 µM unless noted,-21.1% (active)
same,growth,786-0 renal; 10 µM unless noted,-18.5% (active)
same,growth,COLO 205 colon; 10 µM unless noted,-38% (active)
same,growth,DU-145 prostate; 10 µM unless noted,-31.9% (active)
Oc1cc[c]([Hg][Cl])cc1,growth,NCI-H23 lung; 10 µM unless noted,87.8% (inactive)
same,growth,NCI-H226 lung; 10 µM unless noted,113% (inactive)
same,growth,HOP-62 NSCLC; 10 µM unless noted,123% (inactive)
same,growth,NCI-H460 lung; 10 µM unless noted,88.8% (inactive)
same,growth,HOP-92 NSCLC; 10 µM,161% (inactive)
same,growth,NCI-H522 lung; 10 µM unless noted,-47% (active)
same,growth,A549/ATCC NSCLC; 10 µM unless noted,99.3% (inactive)
same,growth,786-0 renal; 10 µM unless noted,102% (inactive)
same,growth,COLO 205 colon; 10 µM unless noted,130% (inactive)
same,growth,DU-145 prostate; 10 µM unless noted,94.3% (inactive)
NCCc1ccc(OCc2ccccc2)c(OCc2ccccc2)c1,growth,NCI-H23 lung; 10 µM unless noted,87.6% (inactive)
same,growth,NCI-H226 lung; 10 µM unless noted,103% (inactive)
same,growth,HOP-62 NSCLC; 10 µM unless noted,87.3% (inactive)
same,growth,NCI-H460 lung; 10 µM unless noted,60.6% (inactive)
same,growth,HOP-92 NSCLC; 10 µM,-2.74% (active)
same,growth,786-0 renal; 10 µM unless noted,84.2% (inactive)
same,growth,COLO 205 colon; 10 µM unless noted,13.5% (inactive)
same,growth,DU-145 prostate; 10 µM unless noted,97.3% (inactive)
Cc1cc(N=Nc2ccccc2C)ccc1N,growth,NCI-H23 lung; 10 µM unless noted,79.6% (inactive)
same,growth,NCI-H226 lung; 10 µM unless noted,71.1% (inactive)
same,growth,HOP-62 NSCLC; 10 µM unless noted,69.3% (inactive)
same,growth,NCI-H460 lung; 10 µM unless noted,80.7% (inactive)
same,growth,HOP-92 NSCLC; 10 µM,48.8% (inactive)
same,growth,NCI-H522 lung; 10 µM unless noted,57.6% (inactive)
same,growth,A549/ATCC NSCLC; 10 µM unless noted,47.6% (inactive)
same,growth,786-0 renal; 10 µM unless noted,-13.5% (active)
same,growth,COLO 205 colon; 10 µM unless noted,111% (inactive)
same,growth,DU-145 prostate; 10 µM unless noted,68.1% (inactive)
CC(=O)O[C@H]1C[C@@H]2OC3C=C(C)CCC3(C)[C@@]1(C)[C@@]21CO1 (some centres not stated),growth,NCI-H23 lung; 10 µM unless noted,-32.5% (active) and -10.8% (active)
same,growth,NCI-H226 lung; 10 µM unless noted,-24.8% (active)
same,growth,HOP-62 NSCLC; 10 µM unless noted,17% (inactive) and -10.8% (active)
same,growth,NCI-H460 lung; 10 µM unless noted,0.408% (active) and -3.28% (active)
same,growth,HOP-92 NSCLC; 10 µM,-21.3% (active) and -15.3% (active)
same,growth,NCI-H522 lung; 10 µM unless noted,-46.4% (active) and -45.1% (active)
same,growth,A549/ATCC NSCLC; 10 µM unless noted,-9.42% (active) and -20.5% (active)
same,growth,786-0 renal; 10 µM unless noted,-15.6% (active) and -10.8% (active)
same,growth,COLO 205 colon; 10 µM unless noted,-61.6% (active) and -70.2% (active)
same,growth,DU-145 prostate; 10 µM unless noted,-10.8% (active) and -37.3% (active)
C[C@]12CC[C@H](O)CC1=CC[C@@H]1[C@@H]2CC[C@]2(C)C(=O)CC[C@@H]12,growth,NCI-H23 lung; 10 µM unless noted,96% (inactive)
same,growth,NCI-H226 lung; 10 µM unless noted,102% (inactive)
same,growth,HOP-62 NSCLC; 10 µM unless noted,96.4% (inactive)
same,growth,NCI-H460 lung; 10 µM unless noted,108% (inactive)
same,growth,NCI-H522 lung; 10 µM unless noted,48% (inactive)
same,growth,A549/ATCC NSCLC; 10 µM unless noted,106% (inactive)
same,growth,786-0 renal; 10 µM unless noted,92.6% (inactive)
same,growth,COLO 205 colon; 10 µM unless noted,93.4% (inactive)
same,growth,DU-145 prostate; 10 µM unless noted,122% (inactive)
CO[C@H](/C(C)=C/C=C/C(C)=C/c1coc(C)n1)[C@H](C)[C@H]1C[C@@H](O)[C@@]2(C)O[C@H]2/C=C/[C@@H](C)[C@@H]2C[C@@H](CC(=O)O2)C[C@H]2O[C@@H]2C(=O)O1,growth,NCI-H23 lung; 10 µM unless noted,24.4% (inactive)
same,growth,NCI-H226 lung; 10 µM unless noted,34.8% (inactive)
same,growth,HOP-62 NSCLC; 10 µM unless noted,11.1% (inactive)
same,growth,NCI-H460 lung; 10 µM unless noted,8.2% (active)
same,growth,NCI-H522 lung; 10 µM unless noted,-33.1% (active)
same,growth,A549/ATCC NSCLC; 10 µM unless noted,42.9% (inactive)
same,growth,786-0 renal; 10 µM unless noted,15.6% (inactive)
same,growth,COLO 205 colon; 10 µM unless noted,-28.7% (active)
same,growth,DU-145 prostate; 10 µM unless noted,-18.9% (active)
CCC(=O)OC1CCn2c1nc1c2C(=O)C(C)=C(N2CC2)C1=O (configuration not stated),growth,NCI-H23 lung; 10 µM unless noted,-28.5% (active)
same,growth,NCI-H226 lung; 10 µM unless noted,-23% (active)
same,growth,HOP-62 NSCLC; 10 µM unless noted,-29.4% (active)
same,growth,NCI-H460 lung; 10 µM unless noted,-23.6% (active)
same,growth,HOP-92 NSCLC; 10 µM,80.9% (inactive)
same,growth,NCI-H522 lung; 10 µM unless noted,-43% (active)
same,growth,A549/ATCC NSCLC; 10 µM unless noted,2.51% (active)
same,growth,786-0 renal; 10 µM unless noted,-16.5% (active)
same,growth,COLO 205 colon; 10 µM unless noted,-74.3% (active)
